A short description of assay [1]: Cell Viability - Jurkat (AID 426;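 active means dose-dependent loss of cell ATP signal giving a full or clear fitted curve, ranked by lower potency value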; further: potency means the concentration at half of the fitted maximal effect). The settings on record: qHTS. The method, boiled down: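 Jurkat (Clone E6-1) cells, 5000/well in complete medium, exposed to compounds for 40 hr at 37C; intracellular ATP measured by CellTiter-Glo luminescence after 20 min at room temperature. AC50 from Hill fits.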
On the technique in general: Quantitative high-throughput screening tests each substance at several concentrations.

Assay [2] concerns the target Mitogen-activated protein kinase 10 (Mus musculus) (UniProt Q61831). Briefly: JNK3 AlphaScreen Assay (AID 530; active means well fitted curve in either direction with a large enough effect, not every such curve was filed as active;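 further: kinase came from lysate of stimulated human HepG2 cells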; further: potency means the concentration at half of the fitted maximal effect). Conditions: JNK3 lysate, c-Jun phosphorylation; series mostly up to 57.1 µM. The method, boiled down: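 Pre-activated (IL-1β/TNFα) JNK3 in HepG2 lysates phosphorylates biotin-GST-cJun(1-79), 10 uM ATP; anti-phospho-cJun(Ser73) AlphaScreen read at room temperature, pH 7.6 Tris buffer. Compounds pre-incubated 15 min as titrations.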

Assay [3] can be described thus: Cell Viability - LYMP2-024 (AID 988; active means well fitted curve in the direction sought with a large enough effect; an effect the other way counts as inactive or inconclusive;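 further: plate controls were DMSO only for no effect and 92 µM tetraoctylammonium bromide for full effect; nearly all actives have a fitted effect of over 60% in size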). Conditions: LYMP2-024 lymphoblastoid cell viability; series mostly up to 92.2 µM. The gist of the method:
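Human lymphoblastoid LYMP2-024 cells (2500/well) rested 5 hr, then treated with compound for 24 hr at 37 C in complete medium. Viability was measured as intracellular ATP by CellTiter-Glo luminescence. AC50 values came from Hill-equation fits.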

Assay [4] deals with Estrogen receptor (Homo sapiens) (UniProt P03372). Briefly: qHTS assay for small molecule antagonists of estrogen receptor alpha signaling (AID 588513; active means well fitted curve in the direction sought with a large enough effect in the signal ratio, with a control signal flat, not every such curve was filed as active; the % refers to the signal ratio; further: on the % scale 0 is the no-effect control and ±100 the full control effect). Conditions: ER-alpha-UAS-bla HEK293, beta-lactamase ratio, antagonist mode; series mostly up to 76.9 µM. The gist of the method:
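ER-alpha-UAS-bla GripTite HEK 293 cells in 2% charcoal/dextran-treated FBS medium; compounds titrated (1:2, duplicate), then stimulated with 0.5 nM 17-beta-estradiol for 18 h at 37C. CCF4 beta-lactamase fluorescence; Hill-fit IC50 and efficacy.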

Assay [5] addresses Bile acid receptor (Homo sapiens) (UniProt Q96RI1). The experiment in a line: qHTS assay for small molecule agonists of farnesoid X receptor signaling (AID 588527).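 Further: 0% = vehicle basal and 100% = reference agonist.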 Conditions: HEK293T FXR-UAS-bla, beta-lactamase ratio, 16 h; stronger effect = higher value. The gist of the method:
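Read-out: beta-lactamase reporter fluorescence with CCF4 substrate in GeneBLAzer FXR-UAS-bla HEK293T cells, after 16 h compound exposure at 37 C. Response scaled between DMSO basal (0%) and chenodeoxycholic acid at 100 uM (100%).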

For assay [6], the target named is Glucocorticoid receptor (Homo sapiens) (UniProt P04150). The experiment in a line: qHTS assay for small molecule agonists of glucocorticoid receptor signaling (AID 588532; active means well fitted curve in the direction sought with a large enough effect in the signal ratio, with a control signal flat; the % refers to the signal ratio;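 further: 100% = dexamethasone at 0.1 µM and 0% = DMSO only wells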). The settings on record: HeLa MMTV-bla, beta-lactamase ratio, agonist, 18 h; stronger effect = higher value; percent of dexamethasone control, DMSO zero. The gist of the method: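 Cells were plated and rested 3-5 h at 37 C, compounds were added in titration and incubated 18 h, then CCF4 substrate was loaded for 2 h at RT before reading blue/green fluorescence. EC50 came from Hill-equation fitting.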
Chain of Glucocorticoid receptor (Homo sapiens) (P04150 whole entry, looked up): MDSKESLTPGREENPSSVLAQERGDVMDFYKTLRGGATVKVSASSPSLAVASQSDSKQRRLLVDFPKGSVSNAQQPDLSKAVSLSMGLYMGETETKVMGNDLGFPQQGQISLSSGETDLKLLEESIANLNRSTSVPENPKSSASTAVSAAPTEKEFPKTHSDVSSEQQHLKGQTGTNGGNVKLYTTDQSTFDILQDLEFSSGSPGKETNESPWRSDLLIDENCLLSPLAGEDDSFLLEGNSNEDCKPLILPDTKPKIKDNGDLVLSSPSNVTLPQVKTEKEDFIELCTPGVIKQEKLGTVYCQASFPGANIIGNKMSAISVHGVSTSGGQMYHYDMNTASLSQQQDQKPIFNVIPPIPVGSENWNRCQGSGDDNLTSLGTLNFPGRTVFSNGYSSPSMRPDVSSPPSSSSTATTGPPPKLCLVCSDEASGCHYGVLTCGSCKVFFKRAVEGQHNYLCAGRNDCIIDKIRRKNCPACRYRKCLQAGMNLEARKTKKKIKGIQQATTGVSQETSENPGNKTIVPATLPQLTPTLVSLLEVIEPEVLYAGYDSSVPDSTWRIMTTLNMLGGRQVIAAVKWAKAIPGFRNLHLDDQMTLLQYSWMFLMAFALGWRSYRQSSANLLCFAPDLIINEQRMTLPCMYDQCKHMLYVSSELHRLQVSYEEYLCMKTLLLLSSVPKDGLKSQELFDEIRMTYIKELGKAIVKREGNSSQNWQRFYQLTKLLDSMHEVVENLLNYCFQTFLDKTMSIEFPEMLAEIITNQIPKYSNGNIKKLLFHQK

The target is the same in assay [7]. The experiment in a line: qHTS assay for small molecule antagonists of glucocorticoid receptor signaling (AID 588533; active means well fitted inhibition curve with a large enough effect in the signal ratio, with a control signal flat, not every such curve was filed as active; the % refers to the signal ratio;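 further: cells stimulated with 2 nM dexamethasone as agonist; on the % scale 0 is the no-effect control and ±100 the full control effect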). Conditions: HeLa MMTV-bla, GRE beta-lactamase ratio, antagonist mode, 18 h; series mostly up to 76.8 µM. The method, boiled down:
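Antagonist-mode qHTS: compound titrations added to GRE-bla HeLa cells, then dexamethasone 2 nM final; 18 h, 37 C. CCF4 FRET fluorescence normalized to dexamethasone and DMSO; IC50 from Hill fit.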

Assay [8] addresses Peroxisome proliferator-activated receptor gamma (Homo sapiens) (UniProt P37231). Briefly: qHTS assay for small molecule agonists of peroxisome proliferator-activated receptor gamma signaling (AID 588536; active means well fitted curve in the direction sought with a large enough effect in the signal ratio, with a control signal flat, not every such curve was filed as active; the % refers to the signal ratio;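 further: 0% = DMSO basal wells and 100% = rosiglitazone at 2 µM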). Conditions: HEK293 PPARg-UAS-bla, beta-lactamase ratio, 16 h, percent of rosiglitazone response, DMSO as zero; series mostly up to 76.7 µM. The method, boiled down: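 Test agents, titrated, stimulated HEK293 UAS-bla cells overnight (16 h, 37 C). Substrate CCF4 was then added for two hours at room temperature before fluorescence reading.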

Assay [9] shares this target. The experiment in a line: qHTS assay for small molecule antagonists of peroxisome proliferator-activated receptor gamma signaling (AID 588537; active means well fitted inhibition curve with a large enough effect in the signal ratio, with a control signal flat, not every such curve was filed as active; the % refers to the signal ratio;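 further: reporter cells co-stimulated with 50 nM rosiglitazone agonist during compound treatment; % of control where 0% means no effect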). Conditions: HEK293 PPARg-UAS-bla, beta-lactamase ratio, antagonist mode; series mostly up to 76.8 µM. The method, boiled down: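 PPARγ-UAS-bla HEK293 cells (3000/well) in 1% charcoal/dextran-stripped FBS are treated with compound, then stimulated with 50 nM rosiglitazone for 16 h at 37 °C. Read-out is CCF4 β-lactamase fluorescence after 2 h at RT. IC50 comes from Hill fits normalised to rosiglitazone and DMSO.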

A short description of assay [10]: qHTS assay for small molecule agonists of the antioxidant response element (ARE) signaling pathway (AID 651741; active means well fitted activation curve with a large enough effect in the signal ratio; the % refers to the signal ratio; further: potency means the concentration at half of the fitted maximal effect). Conditions: HepG2 ARE-bla reporter, beta-lactamase FRET ratio, 16 h; series mostly up to 96 µM. The gist of the method: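 CellSensor ARE-bla HepG2 cells (2,000/well) carrying ARE-driven beta-lactamase, exposed 16 h at 37 C. LiveBLAzer B/G FRET substrate added for 2 h at room temperature; fluorescence intensity read.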

The nature of assay [11]: qHTS assay for small molecule activators of the nuclear factor-kappa B (NF-kB) signaling pathway (AID 651749; active means well fitted activation curve with a large enough effect in the signal ratio; the % refers to the signal ratio; further: % of control where 0% means no effect). Conditions: NF-kB-bla ME-180 cells, beta-lactamase FRET ratio, 16 h; stronger effect = higher value. The method, boiled down: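 NF-kB-bla ME-180 cells carrying a beta-lactamase reporter under an NF-kB response element, 2,000 cells/well, exposed to compound for 16 hr at 37C; FRET-based beta-lactamase fluorescence read-out of pathway activation.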

A short description of assay [12]: qHTS assay for small molecule disruptors of the mitochondrial membrane potential - 5 hr assay (AID 651755). Further: nearly all actives have a fitted effect of over 40% in size. Further: potency means the concentration at half of the fitted maximal effect. Conditions: JC-1-type ratio dye; series mostly up to 92.2 µM. The method, boiled down: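 HepG2 cells (2,000/well), attached overnight, exposed to compound 5 hr at 37C, then Mito-MPS dye 30 min. Fluorescence read for monomers (490/535 nm) and aggregates (540/590 nm).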

The nature of assay [13]: Cell Viability - HepG2 (AID 433).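 Further: potency means the concentration at half of the fitted maximal effect; potency for ATP loss meaning cytotoxicity.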 The settings on record: qHTS. The gist of the method: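 HepG2 cells, 1500 per well, treated 40 hr at 37 °C in complete medium; viability from intracellular ATP by CellTiter-Glo luminescence. Normalized to DMSO and 100 uM tamoxifen; AC50 from Hill fit of qHTS concentration-response.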
Assay [14] in a line: qHTS assay for small molecule antagonists of peroxisome proliferator-activated receptor delta signaling (AID 588535; active means well fitted inhibition curve with a large enough effect in the signal ratio, with a control signal flat, not every such curve was filed as active; the % refers to the signal ratio;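 on max response: cells co-treated with a PPAR-delta agonist as stimulator during compound exposure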). Conditions: HEK293T PPARd-UAS-bla, beta-lactamase FRET ratio, 18 h; 460 nm channel. The method, boiled down:
(§1)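 Antagonist-mode beta-lactamase reporter (GeneBLAzer PPAR-delta-UAS-bla) in HEK293T cells, 2% charcoal/dextran FBS, 4000 cells/well. Compound titrations, 18 h at 37 C; CCF4 ratio read, IC50 and efficacy from Hill fits.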

In assay [15] the target is Tumor necrosis factor (Homo sapiens) (UniProt P01375). The experiment in a line: qHTS assay to identify small molecules that stimulate Tumor Necrosis Factor-alpha (TNF-alpha) secretion (AID 651757; active means well fitted curve in the direction sought with a large enough effect in the signal ratio; the % refers to the signal ratio; further: 0% is about no effect). The settings on record: Human cells, HTRF 665/615 ratio; series mostly up to 92.2 µM. The method, boiled down: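 THP-1 cells (3000/well) exposed to compounds 17 hrs at 37 C. Secreted TNF-alpha detected by HTRF with cryptate- and XL665-labeled anti-TNF-alpha antibodies after 3 hr at room temperature.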
Chain of Tumor necrosis factor (Homo sapiens) (P01375 whole entry, looked up): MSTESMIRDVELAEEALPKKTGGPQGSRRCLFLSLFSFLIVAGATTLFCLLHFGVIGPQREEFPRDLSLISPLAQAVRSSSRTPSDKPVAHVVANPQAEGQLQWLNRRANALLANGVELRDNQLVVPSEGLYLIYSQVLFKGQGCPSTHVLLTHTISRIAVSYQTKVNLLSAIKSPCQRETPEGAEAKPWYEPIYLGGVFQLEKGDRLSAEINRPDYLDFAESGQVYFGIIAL

Assay [16] concerns the target Nuclear receptor ROR-gamma (Homo sapiens) (UniProt P51449). Briefly: qHTS assay for small molecule antagonists of the retinoid-related orphan receptor gamma (ROR-gamma) signaling pathway (AID 651802; active means well fitted curve in the direction sought with a large enough effect; an effect the other way counts as inactive or inconclusive;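 further: luciferase reporter luminescence driven by ROR response element; on the % scale 0 is the no-effect control and ±100 the full control effect; nearly all actives have a fitted effect of over 60% in size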). Conditions: ROR-gamma antagonist cell reporter assay; series mostly up to 92.2 µM. The gist of the method:
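CHO cells with TET-inducible ROR-gamma and RORE-luciferase reporter, dosed then doxycycline-induced. After 16 h at 37C, One-Glo luminescence read; decreased signal indicates antagonism.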

Assay [17] can be described thus: Cell Viability - NIH 3T3 (AID 541; active means well fitted curve in the direction sought with a large enough effect; an effect the other way counts as inactive or inconclusive;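 further: plate controls were DMSO alone for no effect and tamoxifen positive control for full effect; nearly all actives have a fitted effect of over 25% in size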). The settings on record: NIH 3T3 cell viability, qHTS; activity change, negative = cytotoxicity: at 92.2 µM (top of the series). The gist of the method:
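Mouse NIH 3T3 fibroblasts, 1000 cells/well, rested 5 hr at 37 °C, then exposed to compound for 40 hr at 37 °C in complete medium. Viability read as intracellular ATP by CellTiter-Glo luminescence; AC50 from Hill-equation fits of concentration-response data.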

A short description of assay [18]: MultiTox-Fluor Cytotoxicity Assay - LYMP1-002 - Dead Cells (AID 960; active means well fitted curve in the direction sought with a large enough effect; an effect the other way counts as inactive or inconclusive;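 further: 0% = DMSO and 100% = tetraoctylammonium bromide; nearly all actives have a fitted effect of over 60% in size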). The settings on record: LYMP1-002 lymphoblastoid cells, dead-cell protease fluorescence; series mostly up to 46.1 µM. The method, boiled down:
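Human lymphoblastoid LYMP1-002 cells, 2500/well, treated 16 h at 37 C; dead-cell protease cleavage of bis-AAF-R110 read by fluorescence (485/520); normalized to DMSO and 15 uM tetraoctylammonium bromide; AC50 from Hill fit.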

Assay [19] addresses Peroxisome proliferator-activated receptor delta (Homo sapiens) (UniProt Q03181). The experiment in a line: qHTS assay for small molecule antagonists of peroxisome proliferator-activated receptor delta signaling (AID 588535).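 On max response: cells co-treated with a PPAR-delta agonist as stimulator during compound exposure.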 The settings on record: HEK293T PPARd-UAS-bla, beta-lactamase FRET ratio, 18 h; series mostly up to 76.7 µM. The method, boiled down:
as §1

Assay [20] concerns the target Vitamin D3 receptor (Homo sapiens) (UniProt P11473). Briefly: qHTS assay for small molecule agonists of vitamin D receptor signaling (AID 588543).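 Further: 0% = DMSO basal and 100% = reference agonist control.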 Conditions: HEK293T VDR-UAS-bla, beta-lactamase ratio, 16 h; series mostly up to 76.8 µM. The gist of the method:
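VDR-UAS-bla HEK293T cells, 2000/well, 2% charcoal-stripped FBS; compound titration 16 h at 37 C; CCF4 beta-lactamase ratio read. Normalized to 50 nM 1-alpha,25-dihydroxyvitamin D3 (100%) and DMSO; Hill fit gives EC50, efficacy.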

SMILES strings stand for the structures. Where “and” joins values, the source holds several entries; their conditions need not be identical. Identical values can stand only once. Records with an inconclusive call do not appear. Calls of active or inactive are those of the source. Unless noted, the call rests on the fitted dose curve. Some results are limits rather than exact numbers.

Chain of Peroxisome proliferator-activated receptor gamma (Homo sapiens) (P37231 whole entry, looked up): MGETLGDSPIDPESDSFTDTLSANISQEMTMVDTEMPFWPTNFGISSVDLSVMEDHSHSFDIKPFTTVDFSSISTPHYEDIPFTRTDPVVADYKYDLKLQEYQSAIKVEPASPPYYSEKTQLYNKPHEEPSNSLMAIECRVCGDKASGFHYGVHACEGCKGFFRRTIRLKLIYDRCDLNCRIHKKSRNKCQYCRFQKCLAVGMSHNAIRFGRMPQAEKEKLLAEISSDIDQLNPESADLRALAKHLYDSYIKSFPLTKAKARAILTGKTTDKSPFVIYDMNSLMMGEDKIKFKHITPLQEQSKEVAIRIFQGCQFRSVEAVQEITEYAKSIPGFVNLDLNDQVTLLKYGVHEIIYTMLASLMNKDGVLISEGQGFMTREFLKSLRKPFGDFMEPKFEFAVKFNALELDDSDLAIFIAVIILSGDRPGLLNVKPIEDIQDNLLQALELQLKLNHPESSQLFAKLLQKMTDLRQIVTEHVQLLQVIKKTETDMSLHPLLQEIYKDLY
Chain of Estrogen receptor (Homo sapiens) (P03372 whole entry, looked up): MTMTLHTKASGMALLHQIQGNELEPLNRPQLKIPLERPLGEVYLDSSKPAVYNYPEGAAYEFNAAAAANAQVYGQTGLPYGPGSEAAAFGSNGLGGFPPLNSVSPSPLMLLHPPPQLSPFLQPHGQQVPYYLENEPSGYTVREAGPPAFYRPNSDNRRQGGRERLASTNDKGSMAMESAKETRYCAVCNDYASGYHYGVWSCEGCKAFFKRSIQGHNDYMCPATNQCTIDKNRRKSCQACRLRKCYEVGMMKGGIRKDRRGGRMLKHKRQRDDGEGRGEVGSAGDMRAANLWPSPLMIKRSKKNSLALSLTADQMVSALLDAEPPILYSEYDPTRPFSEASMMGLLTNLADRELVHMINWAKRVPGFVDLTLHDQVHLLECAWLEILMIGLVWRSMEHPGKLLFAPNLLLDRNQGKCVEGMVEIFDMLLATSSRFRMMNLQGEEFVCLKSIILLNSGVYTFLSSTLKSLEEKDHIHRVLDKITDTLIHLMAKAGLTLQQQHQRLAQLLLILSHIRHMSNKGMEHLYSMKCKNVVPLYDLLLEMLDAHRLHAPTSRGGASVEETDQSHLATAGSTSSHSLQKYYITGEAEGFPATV
Chain of Nuclear receptor ROR-gamma (Homo sapiens) (P51449 whole entry, looked up): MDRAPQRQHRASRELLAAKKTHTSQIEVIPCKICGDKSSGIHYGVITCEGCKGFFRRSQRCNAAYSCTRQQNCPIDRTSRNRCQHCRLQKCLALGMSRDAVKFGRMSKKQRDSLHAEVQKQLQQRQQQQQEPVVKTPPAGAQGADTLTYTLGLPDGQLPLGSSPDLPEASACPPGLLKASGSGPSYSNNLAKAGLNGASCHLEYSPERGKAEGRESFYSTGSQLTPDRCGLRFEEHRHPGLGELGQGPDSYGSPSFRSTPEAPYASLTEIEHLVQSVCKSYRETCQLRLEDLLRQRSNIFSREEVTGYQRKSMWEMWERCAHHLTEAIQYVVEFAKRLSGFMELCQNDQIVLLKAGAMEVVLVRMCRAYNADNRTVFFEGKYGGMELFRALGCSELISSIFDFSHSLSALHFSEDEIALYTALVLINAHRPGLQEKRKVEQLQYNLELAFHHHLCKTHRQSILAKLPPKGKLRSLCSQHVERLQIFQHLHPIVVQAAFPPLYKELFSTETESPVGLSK
Chain of Bile acid receptor (Homo sapiens) (Q96RI1 whole entry, looked up): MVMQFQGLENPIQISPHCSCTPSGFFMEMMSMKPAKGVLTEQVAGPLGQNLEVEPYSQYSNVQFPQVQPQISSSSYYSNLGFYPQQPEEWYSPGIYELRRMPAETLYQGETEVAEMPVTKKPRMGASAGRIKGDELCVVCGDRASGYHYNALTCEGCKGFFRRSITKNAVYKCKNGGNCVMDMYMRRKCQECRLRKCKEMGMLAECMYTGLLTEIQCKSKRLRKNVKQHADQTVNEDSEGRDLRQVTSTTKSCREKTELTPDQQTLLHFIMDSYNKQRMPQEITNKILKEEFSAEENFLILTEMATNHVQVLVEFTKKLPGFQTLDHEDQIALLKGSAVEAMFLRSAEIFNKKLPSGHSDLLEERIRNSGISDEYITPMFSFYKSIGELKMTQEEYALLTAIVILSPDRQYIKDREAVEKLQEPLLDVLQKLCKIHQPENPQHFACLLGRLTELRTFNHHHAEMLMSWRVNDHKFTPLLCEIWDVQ
Chain of Vitamin D3 receptor (Homo sapiens) (P11473 whole entry, looked up): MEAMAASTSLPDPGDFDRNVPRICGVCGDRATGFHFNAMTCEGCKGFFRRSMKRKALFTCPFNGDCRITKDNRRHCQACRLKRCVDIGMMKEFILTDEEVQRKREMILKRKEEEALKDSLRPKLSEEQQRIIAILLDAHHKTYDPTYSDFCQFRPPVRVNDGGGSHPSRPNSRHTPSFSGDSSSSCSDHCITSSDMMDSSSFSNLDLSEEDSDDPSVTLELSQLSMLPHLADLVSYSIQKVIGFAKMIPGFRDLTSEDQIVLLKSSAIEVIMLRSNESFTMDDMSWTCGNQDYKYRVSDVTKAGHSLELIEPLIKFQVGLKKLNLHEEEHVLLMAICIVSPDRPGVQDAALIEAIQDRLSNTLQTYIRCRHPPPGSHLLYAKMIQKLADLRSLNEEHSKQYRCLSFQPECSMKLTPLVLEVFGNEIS
Chain of Peroxisome proliferator-activated receptor delta (Homo sapiens) (Q03181 whole entry, looked up): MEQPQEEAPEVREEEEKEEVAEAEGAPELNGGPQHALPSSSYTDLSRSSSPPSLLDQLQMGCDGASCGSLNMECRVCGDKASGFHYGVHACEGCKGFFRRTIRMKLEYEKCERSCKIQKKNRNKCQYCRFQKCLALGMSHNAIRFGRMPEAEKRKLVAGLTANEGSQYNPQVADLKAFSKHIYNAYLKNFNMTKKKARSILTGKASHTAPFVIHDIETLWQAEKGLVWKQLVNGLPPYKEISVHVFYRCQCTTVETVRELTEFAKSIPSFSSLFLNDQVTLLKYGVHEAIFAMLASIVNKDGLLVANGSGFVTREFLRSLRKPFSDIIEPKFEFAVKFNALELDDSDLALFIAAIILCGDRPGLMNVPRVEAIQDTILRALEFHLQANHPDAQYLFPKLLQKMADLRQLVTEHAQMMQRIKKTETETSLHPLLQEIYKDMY

For `Cc1ccc2c(c1N)C(=O)c1ccccc1C2=O`, the Potency is > 92 µM (inactive) in assay [1]; 3.98 µM (active) in [2]; 21.1 µM (active) and 17.2 µM (active) in assay [10]; 2.66 µM (active) in assay [12]. Moreover, the Potency result in assay [3], in [4] and in assay [9] was “inactive” each time. In addition, the activation is -0.569% (inactive) and 1.06% (inactive) in assay [5]; -11.3% (inactive) and -4.68% (inactive) in assay [6]; 0.359% (inactive) and 2.04% (inactive) in assay [11]. Further, the outcome in [7] and in assay [8] was inactive.

With `N#CC(Br)Br`, the Potency in assay [13] was > 92 µM (inactive); in assay [10], 42.2 µM (active). Also, the Potency entry in assay [2], in assay [4], in assay [9], in assay [12] and in assay [16] was “inactive” each time. Besides, the activation is -0.424% (inactive) in [5], -5.99% (inactive) in assay [6] and -1.36% (inactive) in assay [11]. Besides, in [14], the max response was -6.9%. Besides, the outcome in assay [8] and in assay [15] was inactive.

Regarding `CC(C)(COCC1CO1)COCC1CO1` (stereo not drawn), the Potency in assay [13] is > 92 µM (inactive). For the same compound, the Potency entry in assay [2], in assay [18], in assay [3], in assay [4], in [12] and in assay [16] was “inactive” in each case. Also, the activity change, negative = cytotoxicity in assay [17] was -105% (active). The values for the activation in [5] and in assay [11] were 1.49% (inactive) and 0.814% (inactive), respectively. Besides, the max response in assay [14] amounted to 0.207%. Further, the outcome in assay [19], in assay [8], in [20] and in assay [15] was inactive.

On to `COc1c(C(C)(C)C)cc([N+](=O)[O-])c(C)c1[N+](=O)[O-]`, for which the Potency in assay [1] is > 92 µM (inactive). Besides, the Potency result in assay [2], in assay [18], in [3], in [4], in [9] and in assay [12] was “inactive” each time. For the same compound, the Potency result in assay [16] was “inactive”. The activation was -4.08% (inactive) in [6] and -0.667% (inactive) in [11]. The outcome in [7], in assay [8] and in assay [20] was inactive.
